# Screening results (PubChem)
# CHO-K1 Ca antag: nonselective inhibitor or artifact in parental CHO-K1 cells; ATP-induced calcium, Fluo-8 fluorescence; inhibition, % at 3 µM; actives 0.6% (n = 360,000); AID 602250;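 active = inhibition above a per-plate cutoff, the plate's mean sample inhibition plus 3 SD, cut at about 24% in these data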;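 also: 0% = DMSO plus EC80 ATP and 100% = DMSO alone without ATP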
# M1 PAM parental: nonselective activator or artifact in parental CHO-K1 calcium assay; ATP EC20, Fluo-8 calcium fluorescence; 0% at ATP EC20, 100% at ATP max; activation, % at 3 µM; actives 0.02% (n = 360,000);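 active = activation above the run cutoff, the mean activation of all test compounds plus 3 SD, cut at about 40% in these data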;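 also: peak over basal fluorescence ratio in a 140 s read after ATP addition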
# TMEM16A act: activates or potentiates the mouse TMEM16A chloride channel. Q8BHY3. HEK293 TMEM16A/YFP-H148Q/I152L, iodide quench fluorescence; hits give low values. B-score at 10 µM. actives 0.3% (n = 340,000). AID 623877;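 active = fluorescence-ratio B-score plate-corrected deviation score at least 3 library SD below zero, with starting fluorescence score within 5 deviations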;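 also: channel opened by trigger with iodide after compound preincubation; score built on the fluorescence ratio of max minus min over baseline; more negative score means more quench and so TMEM16A activation or potentiation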
# NTR1 ag: NTR1 (human) agonism; activation, % at 20 µM; actives 0.17% (n = 330,000); NTR1-U2OS beta-arrestin-GFP spot imaging, agonist mode; P30989;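 active = activation at or above 40% of the spot to cytoplasm intensity ratio, with at least 20 cells analyzed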;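 also: 0% = DMSO without peptide and 100% = 100 nM NTR1 peptide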
# Target sequence (P30989 whole entry, looked up): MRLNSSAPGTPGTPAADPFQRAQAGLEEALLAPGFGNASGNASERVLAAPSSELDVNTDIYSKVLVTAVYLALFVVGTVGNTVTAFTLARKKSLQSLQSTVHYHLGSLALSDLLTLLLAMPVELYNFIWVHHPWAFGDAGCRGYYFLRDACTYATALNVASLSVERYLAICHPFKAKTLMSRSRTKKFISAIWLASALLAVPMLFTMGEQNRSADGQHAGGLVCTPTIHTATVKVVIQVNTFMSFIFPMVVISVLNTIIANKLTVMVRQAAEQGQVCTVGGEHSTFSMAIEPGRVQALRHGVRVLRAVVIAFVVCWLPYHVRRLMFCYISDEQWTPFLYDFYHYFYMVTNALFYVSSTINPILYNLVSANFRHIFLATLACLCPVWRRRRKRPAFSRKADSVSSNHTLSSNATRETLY
# M1 ag parental: nonselective activator or artifact in parental CHO-K1 cells | activation, % at 3 µM | Fluo-8 calcium fluorescence; scaled to maximal ATP response, vehicle zero | actives 0.48% (n = 360,000) | AID 602248; in the data active = activation above about 15%;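 also: untransfected CHO-K1 host cells lacking M1 receptor as counterscreen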
# TMEM16A inh: blocks the mouse calcium-activated chloride channel TMEM16A; Q8BHY3; HEK293 TMEM16A/YFP iodide influx fluorescence, ionomycin; normalized B-score (activity score, 25-100; higher = stronger inhibition) at 10 µM; actives 1.2% (n = 310,000); AID 588511;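 active = ratio plate-corrected score three or more library SD toward inhibition, starting fluorescence score within five deviations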;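 also: score derived from kinetic fluorescence span divided by baseline fluorescence per well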
# * = called active by the depositor; i = inactive; / = no result given. Most compounds without a hit are left out; they make up all but 2.2% or so of the library.
SMILES,CHO-K1 Ca antag,M1 PAM parental,TMEM16A act,NTR1 ag,M1 ag parental,TMEM16A inh
CC1(C(=O)NS(=O)(=O)c2cccc(Cl)c2)CCN1C(=O)C/C=C/c1ccccc1 (stereo unspecified),10.4,-4.4,/,/,0.1,/
CC(=O)Nc1ccc(NC(=O)Cn2c(=O)n(-c3ccccc3)c(=O)c3oc4ccccc4c32)cc1,0.6,17.2,i,1.8,15.3*,i
C=Cc1ccc(CC2(C)C(=O)Nc3ccc(-c4cccnc4)cc32)cc1 (stereo unspecified),-2.7,22.5,/,/,2.7,/
CC(C)C(=O)NNC(=O)CSc1ncnc2c1cnn2-c1ccccc1Cl,-8.4,10.3,i,-0.6,2.6,i
COc1cc(/C=C2\SC(=S)N(C(Cc3ccccc3)C(=O)O)C2=O)ccc1O (stereo unspecified),2.9,-8.1,i,0.1,15.2*,i
Cc1ccc(C(=O)N2CCSC2=S)cc1,25.8*,-7.9,i,0.7,-0.5,i
O=C(N/N=C/c1cc(Cl)cc(Cl)c1O)c1ccncc1,-3.0,2.2,-8.8*,0.0,15.2*,i
CCCNc1c(NS(=O)(=O)c2ccc(Cl)s2)c(=O)oc2ccccc12,29.4*,-11.5,i,2.3,0.1,i
CC1(C(=O)NS(=O)(=O)c2ccccc2C(F)(F)F)CCN1C(=O)CC1CCCC1 (stereo unspecified),10.8,2.0,/,/,7.9,/
Cc1ccc(-c2onc3ccc(C(=O)O)cc23)cc1,2.7,7.4,i,-0.8,18.9*,i
Cc1ccc(NS(=O)(=O)c2cc([N+](=O)[O-])ccc2NNC(=S)Nc2cccc(Cl)c2)c(C)c1,19.7,7.5,i,/,5.9,100*
CC(=O)c1cn(CC(=O)NCC2CCCO2)c2ccccc12 (stereo unspecified),-2.2,1.2,-4.77*,-2.2,0.7,i
CCCNC(=O)c1cc(S(=O)(=O)N2CCCCC2)c[nH]1,1.7,15.4,-8.3*,2.0,0.4,i
CN1/C(=C\C(=O)COC(=O)Cn2nnc(-c3ccccc3)n2)C(C)(C)c2ccccc21,24.0*,-6.5,i,0.0,1.4,25*
O=C(Nc1cccc(Cl)c1)c1cccc(N2C(=O)C3CC=CCC3C2=O)c1 (stereo unspecified),-1.7,5.8,i,1.5,17.0*,i
CCCCCN(C(=O)CCC(=O)OCC(=O)NCCc1ccccc1)c1c(N)n(CCCC)c(=O)[nH]c1=O,-13.5,20.9,/,/,0.6,/
CS(=O)(=O)c1cc(C(=O)O)cc(NCc2ccccc2)c1Oc1ccccc1,-1.3,7.5,/,/,0.3,/
C=CCC1(CC=C)CCCN1C(=O)c1cc(COc2cccc(OC)c2)on1,1.6,-22.5,i,1.2,1.6,i
CSCCC(NC(=O)COc1ccccc1)C(=O)NCC(C)(C)N1CCOCC1 (stereo unspecified),0.2,11.4,/,/,0.2,/
CCc1c(C)sc(NC(=O)c2cc(-c3ccc(O)cc3)on2)c1C#N,32.6*,-10.8,i,0.2,-0.3,i
c1cc2c(cc1Nc1nc(-c3ccc4c(c3)OCO4)cs1)OCCO2,26.4*,-0.7,i,2.9,0.4,i
COC(=O)c1ccccc1NC1=C/C(=N\S(=O)(=O)c2ccc(C(=O)O)cc2)c2ccccc2C1=O,5.0,-12.6,i,0.3,0.7,i
COC(=O)c1ccc2nc(NC(=O)C(C)(C)C)sc2c1,8.0,7.1,i,0.0,16.8*,i
CCNC(=O)C1(C)CCCN1C(=O)c1cc(C)on1 (stereo unspecified),-8.5,13.6,/,/,0.3,/
CCOC(=O)C1CCCN(c2nc(C)nc3c2oc2ccccc23)C1 (stereo unspecified),3.9,-4.9,i,13.7,8.4,25*
SMILES,CHO-K1 Ca antag,M1 PAM parental,TMEM16A act,NTR1 ag,M1 ag parental,TMEM16A inh
Clc1ccc(-c2ccc(CNCc3ccccn3)o2)cc1,-3.7,12.0,i,0.6,0.4,i
Cc1cccc(CN2CCN(C3CN(Cc4cn(Cc5ccc(F)cc5)nn4)S(=O)(=O)C3)CC2)c1 (stereo unspecified),-10.2,-11.8,/,/,0.3,/
CCOC(=O)C1=C(c2ccccc2)NC(=O)NC1c1ccc(O)c(Cl)c1 (stereo unspecified),16.5,-0.4,-10.6*,23.9,0.2,i
CC(C)(C)C(=O)N1CCN(c2ccc(Cl)cc2[N+](=O)[O-])CC1,9.6,3.0,i,0.2,0.3,i
Cc1ccc(CS(=O)(=O)c2ncc(Cl)c(C(=O)Nc3ccc(OC(F)F)cc3)n2)cc1,23.8*,-27.8,i,-2.6,-0.7,i
c1cc(-c2ccc(N3CCOCC3)cc2)n2ccnc2c1,8.8,-3.1,/,/,0.1,/
CN(C)c1ccc(CNc2ncnc3sccc23)cc1,25.3*,-16.0,i,2.1,10.0,i
Cc1[nH]n2c(=O)c(C#N)c(-c3ccccc3)nc2c1-c1ccccc1,28.5*,3.8,i,-1.8,-0.4,i
CCOC(=O)C1=C(C)N=c2s/c(=C/c3cccc([N+](=O)[O-])c3O)c(=O)n2C1c1ccccc1 (stereo unspecified),-0.9,3.1,i,0.0,0.3,100*
C[C@@H]1CN([C@@H](C)CO)C(=O)c2cc(C#CCN(C)C)cnc2O[C@H]1CN(C)Cc1ccc2c(c1)OCO2,-4.7,1.5,/,/,-0.2,/
CCc1ccc(NC(=O)CN2CCc3ccccc3C2)cc1,24.4*,-6.7,i,3.1,-0.2,i
COC(=O)C1=C(C)N(Cc2ccccc2)C(=NCC(C)C)N[C@H]1c1cccc(C(F)(F)F)c1,9.8,-4.2,i,21.8,4.0,/
CC(C)CC(=O)NC(Nc1ccccc1F)C(Cl)(Cl)Cl (stereo unspecified),2.7,22.1,i,-1.2,1.3,i
Cc1ccc2c(c1)NC(=O)C(CC(=O)O)O2 (stereo unspecified),26.0*,-7.9,i,0.0,0.4,i
O=C(NC(=S)NNC(=O)c1ccccc1O)c1ccc(F)cc1,-0.2,6.0,i,-0.4,30.0*,i
COc1ccc(C)cc1NC(=O)NC(C)c1ccncc1 (stereo unspecified),-6.0,11.7,i,-0.5,0.3,i
Cc1ccc2cc(CNC[C@H]3O[C@@H](n4cc(C)c(=O)[nH]c4=O)C[C@@H]3O)c(N3CCOCC3)nc2c1,6.4,-11.2,/,/,-0.1,/
Cc1ccc(/C=C2/C(=O)N(c3ccccc3)C(=S)N2C)o1,24.5*,-15.8,i,12.2,-0.1,i
CCOc1ccc(N2C(=O)CC(NCCNc3ccc([N+](=O)[O-])cn3)C2=O)cc1 (stereo unspecified),-2.7,21.6,i,0.9,0.1,25*
O=C(Nc1c(-c2ccc3c(c2)OCO3)[nH][nH]c1=O)c1cnccn1,-16.9,5.4,/,/,0.0,/
FC(F)(F)c1cc(CCN2CCNC[C@H]2Cc2cccc3ccccc23)cc(C(F)(F)F)c1,-10.9,14.7,-9.69*,50.6*,1.1,i
O=C(CSc1nnnn1-c1ccccc1)NCCCN1CCCC1=O,6.0,5.8,i,2.0,0.4,/
CC(=O)NNC(=S)NC(=O)C(c1ccccc1)c1ccccc1,-1.2,11.3,i,0.2,4.1,i
